Results filed as inconclusive are left out. Calls of active or inactive are those of the source. Rule for the calls: active = hit-call score of the fitted dose curve at least 0.9, where 1 is the maximum; inconclusive = response in the unintended direction; inactive = score below 0.9.

Sequence of Nuclear receptor subfamily 1 group I member 2 (Homo sapiens) (O75469 whole entry, looked up): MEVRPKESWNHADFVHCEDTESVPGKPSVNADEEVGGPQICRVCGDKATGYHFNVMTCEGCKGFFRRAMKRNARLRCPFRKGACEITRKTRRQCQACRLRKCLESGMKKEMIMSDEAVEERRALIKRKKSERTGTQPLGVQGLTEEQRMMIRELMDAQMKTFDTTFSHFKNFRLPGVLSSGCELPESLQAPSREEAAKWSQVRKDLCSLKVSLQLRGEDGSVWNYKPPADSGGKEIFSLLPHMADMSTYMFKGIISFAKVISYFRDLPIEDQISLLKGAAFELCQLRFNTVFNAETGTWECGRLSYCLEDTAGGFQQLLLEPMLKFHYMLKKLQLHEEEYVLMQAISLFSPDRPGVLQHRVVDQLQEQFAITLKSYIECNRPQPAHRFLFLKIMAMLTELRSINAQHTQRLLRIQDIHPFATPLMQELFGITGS

The test concerns the target Nuclear receptor subfamily 1 group I member 2 (Homo sapiens) (UniProt O75469). Nature of the test: NVS_NR_hPXR: NovaScreen (NVS) Nuclear Receptor Binding Assay for human Pregnane X Receptor (PXR) (AID 2283365).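 Note: a drop in FRET signal versus DMSO baseline means the compound binds.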 How it is done: NVS_NR_hPXR is a biochemical, single-readout assay that uses extracted gene-proteins in a cell-free assay. Measurements were taken 2 hours after chemical dosing in a 384-well plate.NVS_NR_hPXR is one of one assay component(s) measured or calculated from the NVS_NR_hPXR assay. It is designed to make measurements of fluorescent resonance energy transfer, a form of binding reporter, as detected with fluorescent resonance energy transfer signals by Time-Resolved Fluorescence Resonance Energy Transfer (TR-FRET) technology.Data from the assay component NVS_NR_hPXR was analyzed into 1 assay endpoint. This assay endpoint, NVS_NR_hPXR, was analyzed in the positive analysis fitting direction relative to DMSO as the negative control and baseline of activity. Using a type of binding reporter, loss-of-signal activity can be used to understand changes in the binding as they relate to the gene NR1I2. Furthermore, this assay endpoint can be referred to as a primary readout, because the performed assay has only produced 1 assay endpoint. To generalize the intended target to other relatable targets, this assay endpoint is annotated to the nuclear receptor intended target family, where the subfamily is non-steroidal.
Binding assays used specific radioligands (tritiated, iodinated) with non-radioactive competitive displacement ligands in agonist or antagonist protocols (as indicated) and various reference compounds and inhibitors to titrate specific binding to receptors and transporters. Most enzyme assays (CYPs, kinases, phosphatases, proteases, HDACs) used recombinant protein and specific substrates (fluorescence mostly, some colorimetric and radioactive) and inhibitors, followed by a biochemical separation of substrate and product. All assays for the biochemical HTS were initially run in duplicate at a single concentration (10 uM for CYP450 assays and 25 uM for all others). […] Each assay was run with positive and negative controls, and concurrent controls on every plate. The follow-up (secondary) screen tested active chemical-pairs in concentration series, as well as a few additional assays not tested in the primary screen, some selected negative inactives, and several cases re-run in the concentration series for confirmatory purposes.
`CCOC(=O)NC(=S)Nc1ccccc1NC(=S)NC(=O)OCC`: the AC50 (as a rule, the concentration at which the activity in the assay is half-maximal) was 6.55 µM (active).
Turning to `CCC(=O)c1ccc(Cl)cc1`, the compound was classed as inactive.
Take `CC(C)(c1cc(Cl)c(O)c(Cl)c1)c1cc(Cl)c(O)c(Cl)c1`: the AC50 is 5.12 µM (active).
Regarding `CCc1cccc(C)c1N(C(=O)CCl)[C@@H](C)COC`, the AC50 is 5.91 µM (active).
Consider `[CH3][Sn]([CH3])([Cl])[Cl]`, for which the result was inactive.
The same measure, in the same setting: as for `O=C(NC(=O)c1c(F)cccc1F)Nc1ccc(Oc2ccc(C(F)(F)F)cc2Cl)cc1F`, the entry is “inactive”; as for `Oc1ccc(Cl)cc1`, “inactive”.
Take `CN(C)C(=O)C(c1ccccc1)c1ccccc1`: the outcome was inactive.
As to `Cc1cc(C)c(C2=C(OC(=O)CC(C)(C)C)C3(CCCC3)OC2=O)c(C)c1`, the call was inactive.
As to `CCCCCCCCCCCCCCCC[N+](C)(C)C`, the AC50 was 0.899 µM (active).
On to `CCOC(=O)COc1ccc(Cl)cc1Cl`, for which the compound was classed as inactive.
On the same count and under the same terms, as for `CC(C)[C@@H](C(=O)O[C@@H](C#N)c1cccc(Oc2ccccc2)c1)c1ccc(Cl)cc1`, the entry is “inactive”; as for `Cc1ccc(C)c2ccccc12`, “inactive”.

Source of the values: PubChem BioAssay (EPA / NIEHS).
